# TDP1 cell noCPT: qHTS for Inhibitors of human tyrosyl-DNA phosphodiesterase 1 (TDP1): qHTS in cells in absence of CPT; DT40 Tdp1-/- hTDP1 cells, no CPT, ATP luminescence, 48 h; 420,000 tested, 15% active; Potency, µM (titrated, usually from 46.2 µM), hits mostly inhibitors; AID 686978, 2013; note: nearly all actives have a fitted effect of over 55% in size
#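 Compound effects on proliferation are scored in DT40 Tdp1-/-;hTDP1 cells in the absence of CPT. ATP levels (CellTiter-Glo luminescence) are recorded after a ≥48 hr, 37 °C incubation.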
# TDP1 cell CPT: DT40-hTDP1 cell growth loss with CPT; chicken DT40 Tdp1-/-;hTDP1 cells + 20 nM CPT, ATP luminescence, 48 h; Potency, µM (highest dose often 46.2 µM), usual class: inhibitors; 420,000 tested, 12% active; note: nearly all actives have a fitted effect of over 55% in size
#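 Chicken DT40 Tdp1-/- cells stably complemented with human TDP1 were seeded at 400 cells/well in medium containing 20 nM camptothecin, exposed to pin-transferred compounds, and grown at 37 °C for at least 48 hr. Viability was read as ATP luminescence.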
# IL-1B inflam inh: blocks inflammasome-driven IL-1 beta release. THP-1 LPS/ATP IL-1B secretion, AlphaLISA, 16 h; hits give low values. activity change, % at 57.5 µM. 360,000 tested, 4.7% active. AID 743279; in the data active = activity change below about -50%; inconclusive = mostly about -30% to -49%
#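 Secreted IL-1B measured by AlphaLISA bead assay after 16 h compound exposure of THP-1 cells; compounds (final up to 57.5 uM) added 1 h before LPS (250 ng/mL) and ATP (1.25 mM) stimulation; lower signal means less secretion.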
# TDP1 inh: blocks human tyrosyl-DNA phosphodiesterase 1; Q9NUW8; recombinant TDP1, AlphaScreen DNA substrate cleavage; Potency, µM (top dose mostly 130 µM), most hits filed as inhibitors; 350,000 tested, 0.28% active; AID 485290; note: nearly all actives have a fitted effect of over 40% in size
# Target sequence (Q9NUW8 whole entry, looked up): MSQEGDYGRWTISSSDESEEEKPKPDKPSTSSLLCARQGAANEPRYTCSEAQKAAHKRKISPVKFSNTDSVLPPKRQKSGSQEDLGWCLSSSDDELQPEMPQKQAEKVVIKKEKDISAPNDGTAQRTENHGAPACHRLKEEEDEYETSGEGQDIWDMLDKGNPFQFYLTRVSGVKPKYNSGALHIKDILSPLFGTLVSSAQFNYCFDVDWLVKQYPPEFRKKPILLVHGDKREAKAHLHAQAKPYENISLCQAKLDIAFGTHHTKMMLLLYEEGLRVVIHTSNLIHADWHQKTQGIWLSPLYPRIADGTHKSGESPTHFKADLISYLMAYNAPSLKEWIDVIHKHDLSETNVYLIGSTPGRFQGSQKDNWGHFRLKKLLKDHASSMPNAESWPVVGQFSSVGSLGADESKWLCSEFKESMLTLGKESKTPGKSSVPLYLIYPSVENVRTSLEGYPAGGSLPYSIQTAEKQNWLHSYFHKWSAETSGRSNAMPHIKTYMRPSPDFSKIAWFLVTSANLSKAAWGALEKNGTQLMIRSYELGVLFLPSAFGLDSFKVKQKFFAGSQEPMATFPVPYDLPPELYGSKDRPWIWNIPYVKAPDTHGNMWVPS
#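 Recombinant human Tdp1 (E. coli-expressed, 1 nM final) preincubated with compounds 15 min at room temperature, then 5'-biotin/3'-phosphotyrosine-FITC DNA substrate (15 nM final) added for 5 min. AlphaScreen beads (10 ug/ml final) added 10 min; cleavage lowers signal.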
# HepG2 viability: counter-screen for TGF-b inhibitors: cytotoxicity in HepG2 cells | HepG2 CAGA-GFP viability, ATP luminescence, 18 h | Potency, µM (series often up to 46.1 µM), hits mostly cytotoxic | 410,000 tested, 0.76% active | AID 588856
#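 CellTiter-Glo luminescence gave cytotoxicity after 18 hours at 37 degrees C. The cells were HepG2 CAGA-GFP in 1% FBS DMEM, stimulated with 500 pg/mL TGF-beta after compound addition. %Activity was normalised to no-cell wells (complete cell-killing) and DMSO (no toxicity), and curves were fitted and classified.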
# TGFb SMAD3 inh: blocks TGF-b signaling | HepG2 CAGA-GFP TGF-b/SMAD3 reporter, GFP fluorescence, 18 h; TGF-beta stimulated, 500 pg/mL final | Potency, µM (series often up to 46.1 µM), actives largely listed as inhibitors | 410,000 tested, 1.2% active | AID 588855; note: nearly all actives have a fitted effect of over 65% in size
#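 GFP signal (ex488/em500-530) from TGF-beta-stimulated HEPG2 CAGA-GFP cells, 500 pg/mL final, 18 h at 37 degrees C in DMEM plus 1% FBS, normalized to unstimulated and DMSO-stimulated controls.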
# Hits are given with their value; - = inactive; ? = inconclusive; . = no result given; ! = not active in a repeat; [ ] = remark or other dose. Hits are enriched below; roughly 18% of the tested compounds scored in any of these assays. Unless noted, calls come from the whole dose curve; as a rule, active = well fitted curve in the direction sought with a large enough effect; inconclusive = small, poorly fitted or top-dose-only effect, or another doubt; inactive = no such curve, though single readings can be large; an effect the other way counts as inactive or inconclusive.
SMILES,TDP1 cell noCPT,TDP1 cell CPT,IL-1B inflam inh,TDP1 inh,HepG2 viability,TGFb SMAD3 inh
Cc1cccc(C2CC(=O)Nc3cc4c(cc32)OCO4)c1 (stereo not given),21µM,?,.,-[12.3 µM],-,-
CCN(CC)C(=O)C1=C(C)N(Cc2ccccc2)C(=O)C(CC(=O)NCCCCc2ccccc2)C1 (stereo not given),26µM,23µM,-,.,-,-
COc1ccc(NC(=O)C2CCN(S(=O)(=O)c3ccc4c(c3)CC(C)N4C(C)=O)CC2)c(OC)c1 (stereo not given),?,?,-,-,-,-
Cc1ccc2c(c1)c(=O)c(C(=O)c1ccc3c(c1)OCO3)cn2Cc1cccc(F)c1,16µM,?,.,-,-,?
CCc1nc2ccc(C(=O)Nc3cc(-c4ccccc4)ccc3OC)cn2c1N(C)Cc1ccc(Cl)cc1,21µM,18µM,?,.,-,-
CCn1c(O)c(C=NCc2ccccc2)sc1=S,?,-,-,-,-,-
O=C(N/N=C/c1cn(-c2ccccc2)nc1-c1cccnc1)c1cccnc1,-,-,?,-,-,-
O=C1OC(c2ccccc2)(c2cc(Br)c(O)c(Br)c2)c2ccccc21 (stereo not given),?,-,-,.,-,-
CC(C)(C)c1ccc(C(=O)N2CCCN(c3ccc([N+](=O)[O-])cn3)CC2)cc1,18.4µM,?,-,-,-,?
COc1ccc(NCCC(O)c2ccc(Cl)cc2)cc1 (stereo not given),-,-,-,.,-,-
CCCN(CC1CC1)C(=S)NC(=O)c1ccccc1C,-,-,-,.,-,-
CC(=NNC(=O)c1ccncc1)c1ccc(Cl)cc1Cl,-,-,-,.,-,-
Cc1cccc(N2CCN(S(=O)(=O)c3cc(Br)cc4c3N(C(=O)C3CC3)CC4)CC2C)c1 (stereo not given),?,?,.,-,-,-
COCCCN(Cc1cccs1)S(=O)(=O)c1csc(C(N)=O)c1,-,-,-,-,-,-
Cc1cccc(-c2cnc(C(O)c3ccc(Cl)cc3C)[nH]2)c1 (stereo not given),18µM,?,-,.,-,-
CC(C)C[C@H](NC(=O)[C@H](CCCCN)NC(=O)CNC(=O)[C@H](CC(C)C)NC(=O)[C@@H](NC(=O)[C@@H]1CSSC[C@H](N)C(=O)N[C@@H](CO)C(=O)N[C@@H](CC(N)=O)C(=O)N[C@@H](CC(C)C)C(=O)N[C@@H](CO)C(=O)N[C@@H]([C@@H](C)O)C(=O)N1)C(C)C)C(=O)N[C@@H](CO)C(=O)N[C@@H](CCC(N)=O)C(=O)N[C@@H](CCC(=O)O)C(=O)N[C@@H](CC(C)C)C(=O)N[C@@H](Cc1cnc[nH]1)C(=O)N[C@@H](CCCCN)C(=O)N[C@@H](CC(C)C)C(=O)N[C@@H](CCC(N)=O)C(=O)N[C@H](C(=O)N[C@@H](Cc1ccc(O)cc1)C(=O)N1CCC[C@H]1C(=O)N[C@@H](CCCNC(=N)N)C(=O)N[C@H](C(=O)N[C@@H](CC(N)=O)C(=O)N[C@H](C(=O)NCC(=O)N[C@@H](CO)C(=O)NCC(=O)N[C@H](C(=O)N1CCC[C@H]1C(N)=O)[C@@H](C)O)[C@@H](C)O)[C@@H](C)O)[C@@H](C)O,.,.,.,-,.,.
COc1ccc(C(=O)C(C)OC(=O)c2nc3nccc(C)n3n2)cc1 (stereo not given),-,-,-,-,-,-
CN(C)c1ccc(C=NNC(=S)Nc2ccc(F)cc2)cc1,4.6µM,3.7µM,?,.,-,-
NC(=S)NS(=O)(=O)c1ccc(N)cc1,-,-,.,.,.,.
Cc1[nH]c(=O)[nH]c1C(=O)CCCCC(=O)O,-,-,-95,-,-,-
COc1ccc2c(c1)sc1ncc(C(=O)NCc3cccc(Cl)c3)c(=O)n12,-,-,.,-,-,-
CCCCOc1ccc(C(=O)N2CCCCCC2)cc1,-,-,-,-,-,-
Cc1ccc(S(=O)(=O)CCC(=O)Nc2nnc(-c3ccco3)o2)cc1,?,?,-,-,-,-
O=C(NCc1cccc(C(F)(F)F)c1)C1CC2Cn3c(nc4ccccc43)C2N1Cc1ccccc1 (stereo not given),13µM,-,-,.,-,-
CCCCC/C=C\C/C=C\C/C=C\CCCCCCC(=O)NCCc1ccc(O)c(O)c1,.,.,.,-,.,.
SMILES,TDP1 cell noCPT,TDP1 cell CPT,IL-1B inflam inh,TDP1 inh,HepG2 viability,TGFb SMAD3 inh
C[C@H]1COc2cc(N3CCN(Cc4ccccc4F)CC3)ccc2S(=O)(=O)N1,-,-,-,.,.,.
Cc1cc(Nc2cccc(Cl)c2)nc(N2CCOCC2)n1,?,15µM,-,-,-,-
Cc1cc(C)c(Cn2c(=O)n(CCCC(=O)NCc3ccco3)c(=O)c3ccccc32)c(C)c1,18µM,?,-,.,-,-
COC(=O)c1ccccc1NC1c2ccccc2C(=O)N1c1cccnc1 (stereo not given),?,15µM,-,-,-,-
Cc1cccc(CN2C(=O)c3ccccc3Sc3ccc(C(=O)NCCCN4CCOCC4)cc32)c1,?,?,-,-,11.2µM!,11.2µM!
COc1cccc(CNC(=O)c2nnn(CC(=O)Nc3cccc(C)c3)c2N)c1,-,-,-,-,-,-
CC1CC(N(C(=O)c2ccc(Cl)cc2)c2ccccc2)c2ccccc2N1C(=O)c1ccco1 (stereo not given),5.8µM,12µM,?,-,-,?
CCc1cccc2c1NC(=O)C2(O)N1CCCC(C)C1 (stereo not given),-,-,-,.,-,-
COc1ccccc1NC(=O)COC(=O)CN1C(=O)C(=O)c2ccccc21,?,8.2µM,-,-,-,-
CN1C(=O)S/C(=C/c2cccn2-c2cccc(C(=O)O)c2)C1=O,-,-,-,.,-,-
COc1ccc(OC)c(-c2csc(NC(=O)CSc3ccccc3)n2)c1,13µM,?,?,-,-,-
COCCCNC(=O)CCc1nc2cccnc2n1Cc1ccccc1,-,-,-,-,-,-
O=C(NCC(c1ccc2c(c1)OCO2)N1CCN(c2ccc(F)cc2)CC1)c1cccc([N+](=O)[O-])c1 (stereo not given),6.5µM,6.5µM,.,-,-,?
O=C(CSc1nc2ccccc2nc1Cc1ccc(Cl)cc1)N1CCc2ccccc21,-,-,.,-,-,-
CC(NC(=O)Cn1ncc2c3ccccc3n(Cc3ccc(F)cc3)c2c1=O)c1ccccc1 (stereo not given),10µM,?,.,-,-,?
Cc1ccccc1OCCNC(=S)Nc1ccccc1,15µM,29µM,-,-,-,?
O=S(=O)(Nc1cccc2cccnc12)c1ccccc1Br,.,.,.,-,-,6.3µM
CC(=O)N1c2ccc(S(=O)(=O)N3CCCC(C(=O)N4CCCCC4)C3)cc2CC1C (stereo not given),?,?,-,.,-,-
Oc1ccccc1C1C=C(c2ccc3c(c2)OCO3)NC(c2ccc(Br)cc2)N1 (stereo not given),11µM,11µM,.,-,-,-
O=C(c1ccccc1NS(=O)(=O)c1ccccc1[N+](=O)[O-])N1CCOCC1,-,-,-,-,-,-
